87 compounds from PubChem BioAssay AID720504 (National Center for Advancing Translational Sciences (NCATS), 2013) can be followed below.

In all, about 360,000 compounds went through this assay and about 10,000 (2.8%) were called active. Not shown: some 4% with an inconclusive outcome. Calls come from the whole dose curve; as a rule, active = well fitted inhibition curve with a large enough effect; inconclusive = small, poorly fitted or top-dose-only effect; inactive = flat fitted curve, though single readings scatter. For the sample, actives were picked, then their nearest neighbours and some compounds at random.
% is set by controls: 0 for no effect and ±100 for the full control effect; potency is the fitted concentration of half-maximal effect.

For this assay, the target named is Serine/threonine-protein kinase PLK1 (Homo sapiens) (UniProt P53350). As to the kind of experiment: qHTS for Inhibitors of PLK1-PDB (polo-like kinase 1 - polo-box domain): Primary Screen. For max response, negative = inhibition: series mostly up to about 57 µM. Note: nearly all actives have a fitted effect of over 65% in size. The conditions noted are these: Plk1 PBD binding of FITC phosphopeptide, fluorescence polarization. Background: qHTS replaces the single test concentration by a dilution series.
Sequence of Serine/threonine-protein kinase PLK1 (Homo sapiens) (P53350 whole entry, looked up, the tested form may be a part): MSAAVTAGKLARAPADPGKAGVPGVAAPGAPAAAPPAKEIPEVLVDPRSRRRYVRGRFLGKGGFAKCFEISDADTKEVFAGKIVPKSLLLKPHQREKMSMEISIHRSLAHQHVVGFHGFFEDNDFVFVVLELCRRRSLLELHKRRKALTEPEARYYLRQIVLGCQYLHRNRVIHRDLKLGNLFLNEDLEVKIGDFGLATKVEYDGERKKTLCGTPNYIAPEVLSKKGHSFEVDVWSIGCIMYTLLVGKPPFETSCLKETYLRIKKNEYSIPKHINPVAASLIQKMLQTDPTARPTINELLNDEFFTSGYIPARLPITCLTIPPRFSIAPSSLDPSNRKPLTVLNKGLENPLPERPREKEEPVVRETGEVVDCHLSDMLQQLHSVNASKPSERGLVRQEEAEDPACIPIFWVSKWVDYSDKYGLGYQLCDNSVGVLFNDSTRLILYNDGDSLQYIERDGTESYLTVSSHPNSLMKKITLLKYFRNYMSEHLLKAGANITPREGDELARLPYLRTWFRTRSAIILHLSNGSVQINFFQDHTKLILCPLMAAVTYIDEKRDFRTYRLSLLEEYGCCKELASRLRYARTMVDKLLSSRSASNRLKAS
`Cc1ccccc1S(=O)(=O)N1[C@@H](c2cccc(Cl)c2)C(C(=O)OC(C)(C)C)=CC[C@H]1c1ccc(Cl)cc1`: the max response, negative = inhibition was -12.6% (inactive). With `COc1ccccc1N1CCN(c2nc(C)cc(=O)[nH]2)CC1`, the max response, negative = inhibition was -12.7% (inactive). Consider `COc1ccnc2c1c(=O)n(Cc1cccc(F)c1)c(=O)n2C`, for which the max response, negative = inhibition was -8.75% (inactive). Still for that read-out and setting: next, `COc1ccc(C(=O)NCC[N+](C)(C)C)cc1`: 1.35% (inactive).

As for `CN1C(=O)c2cccc3c(N)ccc(c23)C1=O`, the Potency was 3.36 µM (active).

Take `Cc1ccc(-n2c(C)cc(C(=O)CSc3nnc4ccccn34)c2C)cc1`: the max response, negative = inhibition was -3.52% (inactive). The same measure, in the same setting: the figure for `COc1cccc(C(NC(C)=O)c2nc(-c3cnc4ccccc4c3)cs2)c1` (configuration not stated) is -4.39% (inactive); for `CCn1c(SCC(=O)NC2=NCCS2)nnc1C(C)NC(=O)c1ccccc1F` (configuration not stated) it is -16.2% (inactive). Same read-out and setting: the figure for `CSCCC(c1nnnn1Cc1ccccc1)N1CCN(C/C=C/c2ccccc2)CC1` (configuration not stated) is -5.15% (inactive). For `COc1cccc(NC(=O)C2(C)CCN2C(=O)CCC2CCCC2)c1` (configuration not stated), the max response, negative = inhibition is 1.49% (inactive). Same read-out and setting: the figure for `O=C1NC[C@H](CCCCN2CCN(CCc3ccccc3)C(=O)C2=O)N(CC2CCCCC2)C1=O` is -4.62% (inactive); for `CC(=O)NCCC(=O)Nc1cc(S(=O)(=O)N2CCOCC2)ccc1N1CCOCC1` it is -0.805% (inactive); for `CC(C)(C)C(=O)c1c(N)[nH]c(C(=O)c2ccccc2)c1-c1ccc(F)cc1` it is 2.51% (inactive). Consider `Cc1csc(NC(=O)C2=COCCO2)n1`, for which the max response, negative = inhibition is -3.95% (inactive). With `O=C(Nc1ccc(S(=O)(=O)N2CCCCC2)cc1)C1CC(=O)N(c2ccc(F)cc2)C1` (configuration not stated), the max response, negative = inhibition is -7.84% (inactive). As to `Cc1cc(C(=O)OCC(=O)Nc2nnc(C(C)C)s2)c2ccccc2n1`, the max response, negative = inhibition was -7.1% (inactive). On the same count and under the same terms, next, `CC1(C(=O)Nc2ccccc2Br)CCN1C(=O)CC1CC1` (configuration not stated): -11.1% (inactive). On to `CCn1cc(C(=O)N2CCN(C3CCCCC3)CC2)c2cc(OC)c(OC)cc2c1=O`, for which the Potency was 10.6 µM (active). `O=C(c1cc(-c2ccc(F)cc2)on1)N1CCN(c2ccc(F)cc2)CC1`: the Potency is 26.7 µM (active).

For the compound `CCOC(=O)C(C)n1cnc2c(nnn2-c2cccc(OC)c2)c1=O` (configuration not stated), the max response, negative = inhibition is 1.99% (inactive). In the case of `Cc1sc2ncn(CC(=O)NCCCC(=O)N(C)Cc3ccccc3)c(=O)c2c1C`, the Potency is 26.7 µM (active).

Consider `COc1ccc(-c2cc(C(=O)N/N=C/c3cccnc3)c3ccccc3n2)c(OC)c1`, for which the max response, negative = inhibition was 1.56% (inactive). `O=C(c1cc(S(=O)(=O)N2CCOCC2)ccc1Cl)N1CCOCC1`: the max response, negative = inhibition was -9.46% (inactive).

As for `CCOC(=O)N1CCN(S(=O)(=O)c2ccc(-n3cnnn3)cc2)CC1`, the max response, negative = inhibition was -22.3% (inactive). Still for that read-out and setting: next, `CCOC(=O)c1c(NC(=S)NC(=O)/C=C/c2cccs2)sc(C)c1C`: -3.87% (inactive). Same read-out and setting: the figure for `Cc1cc(NC(=O)CSc2nnc(-c3ccco3)n2N)no1` is -3.98% (inactive); for `CCOC(=O)N1CCN(C(=O)C2CC(c3ccc(F)cc3)=NO2)CC1` (configuration not stated) it is -12.9% (inactive). `CC(=O)OC(COc1ccc(F)cc1)Cn1cnc2ccccc21` (configuration not stated): the Potency was 37.7 µM (active). For `CCN1CCC2(CC1)N=C(c1ccc(F)cc1)C(=S)N2C(=O)c1ccc(C)cc1`, the Potency is 15 µM (active). Consider `N#Cc1cc([N+](=O)[O-])ccc1Oc1cccc(/C=N/NC(=O)c2ccc(Cl)cc2)c1`, for which the max response, negative = inhibition is 0.641% (inactive). On to `O=c1oc2ccccc2cc1-c1cn(-c2ccccc2)c(=S)[nH]1`, for which the max response, negative = inhibition is -16.2% (inactive). The same measure, in the same setting: the figure for `Cc1cc(C)c([N+](=O)[O-])cc1-c1ccc(/C=N/NC(=O)c2nonc2N)o1` is 0.266% (inactive); for `Cc1ccc(F)c(S(=O)(=O)NC(=O)C2(C)CCN2C(=O)c2ccco2)c1` (configuration not stated) it is -2.63% (inactive). Regarding `COc1ccc(/C=N/NC(=O)C(C)N(c2ccc(OC)cc2)S(C)(=O)=O)cc1` (configuration not stated), the Potency is 26.7 µM (active). Turning to `COc1ccccc1-c1n[nH]nc1C1=CC(=O)CC(C)(C)C1`, the max response, negative = inhibition was -7.34% (inactive). Turning to `CCOc1cc(C=NNC(=O)CCCC(=O)NN=Cc2ccc(O)c(OCC)c2)ccc1O`, the max response, negative = inhibition is -0.399% (inactive). On to `CCOC(=O)C1CCCN(C(=O)c2cc(-c3cccs3)oc2C)CC1` (configuration not stated), for which the max response, negative = inhibition was -3.67% (inactive).

In the case of `O=C(NNS(=O)(=O)Cc1ccccc1)c1ccc([N+](=O)[O-])cc1`, the max response, negative = inhibition is -14.2% (inactive). Same read-out and setting: the figure for `CCOC(=O)c1cnn2c(SC)ncnc12` is -4.05% (inactive). Same read-out and setting: next, `O=C(Nc1ccc(S(=O)(=O)N2CCOCC2)cc1)C1CCN(S(=O)(=O)c2ccc(Cl)cc2)CC1`: 3.5% (inactive); `COc1cccc(-c2cc3nc(NCCOc4ccccc4Cl)n(C)c(=O)c3s2)c1`: -5.38% (inactive).

With `CCOC(=O)[C@]12CCCC=C1N(Cc1ccc3c(c1)OCO3)C(=O)[C@H](CC(=O)NCc1cccs1)C2`, the max response, negative = inhibition is -29.1% (inactive). Regarding `CCOC(=O)[C@]12CCCC=C1N(Cc1cccc3ccccc13)C(=O)[C@H](CC(=O)NCC13CC4CC(CC(C4)C1)C3)C2`, the max response, negative = inhibition was -3.19% (inactive). On the same count and under the same terms, next, `CCc1ccccc1NC(=O)CN1CCN(C(=O)c2cc(C3CC3)nn2-c2ccccc2)CC1`: 7.48% (inactive); `CCCNC(=O)c1cc(C2CCCCN2S(=O)(=O)c2cn(C)cn2)on1` (configuration not stated): -4.21% (inactive). Take `N#CC1=C(N)Oc2[nH]c(=S)[nH]c(=O)c2C12C(=O)Nc1ccccc12` (configuration not stated): the Potency was 2.67 µM (active). As for `COc1ccc(NC(=O)CSc2nnnn2-c2cccc(OC)c2)cc1`, the max response, negative = inhibition was 5.21% (inactive). Same read-out and setting: next, `CC1=C(C(=O)N2CCOCC2)CC(CC(=O)NCCN2CCOCC2)C(=O)N1CCC1=CCCCC1` (configuration not stated): 1.89% (inactive). Take `CN1CCN(CCCNC(=O)c2ccc(/C=C3\Oc4ccccc4N(Cc4ccc(Cl)cc4)C3=O)cc2)CC1`: the max response, negative = inhibition is -4.87% (inactive). Still for that read-out and setting: next, `CC1(C(=O)NCc2ccco2)Cc2c(-c3ccc4c(c3)OCO4)ccnc2O1` (configuration not stated): -5.07% (inactive). In the case of `CC(=O)N1CC[n+]2c(-c3ccc([N+](=O)[O-])cc3)csc21`, the Potency is 9.47 µM (active).

With `COc1ccc(CNC(=O)COC(=O)c2c(C)nn(-c3ccccc3)c2C)cc1OC`, the max response, negative = inhibition is -2.1% (inactive). As for `COc1ccc(Cl)cc1-n1c(=S)sc2c(=O)n(-c3ccc(F)cc3)c(SCC(=O)O)nc21`, the Potency was 23.8 µM (active). As to `CC(=O)NC(c1ccccc1)c1nc(-c2ccccc2C)cs1` (configuration not stated), the max response, negative = inhibition was -5.3% (inactive).

As to `CC(CNC(=O)Cn1cnc2c(OCc3ccccc3)ncnc21)c1ccccc1` (configuration not stated), the max response, negative = inhibition is -8.63% (inactive). For the compound `O=[N+]([O-])c1c(NCCO)cc(Sc2nc3ccccc3s2)c2nonc12`, the Potency was 1.68 µM (active).

As for `Cc1ccccc1CC1(CO)CCCN(C(=O)c2cc(-c3ccccc3)no2)C1` (configuration not stated), the max response, negative = inhibition is -5.7% (inactive). Still for that read-out and setting: next, `COCCNc1ncnc2c1ncn2[C@H]1CN(Cc2ccc(OC)cc2)C[C@@H](CO)O1`: 5.71% (inactive); `CC(C)(C)C1CCC(=O)N2CCC[C@]2(c2ccccc2)C1` (some centres not stated): -8.62% (inactive).

`CCN(CC)C(=O)C1CCCN(Cc2cccc(Cl)c2)C1` (configuration not stated): the max response, negative = inhibition was -16.8% (inactive). The same measure, in the same setting: next, `Cc1ccc(N2CC(C(=O)Nc3ccc(S(=O)(=O)N4CCCC4)cc3)CC2=O)cc1C` (configuration not stated): -12.9% (inactive). In the case of `O=C1OCCC1=COCCCCOC=C1CCOC1=O`, the max response, negative = inhibition was 1.79% (inactive).

Turning to `CC1=NN(c2ccc(Cl)c(C(=O)O)c2)C(=O)/C1=C/c1ccc(-c2ccccc2[N+](=O)[O-])o1`, the Potency is 0.844 µM (active). With `CCOc1ccc(NS(=O)(=O)c2ccc(C)c(C(N)=O)c2)cc1`, the max response, negative = inhibition was 1.44% (inactive). As to `COc1cccc(CN2CCC(C(=O)NC(c3ccc4c(c3)OCO4)c3ccccn3)CC2)c1` (configuration not stated), the max response, negative = inhibition was 1.25% (inactive). For `COc1ccc(NC(=O)Nc2ccc3c(c2)C(=O)N([C@H](C)CO)C[C@H](C)[C@@H](CN(C)C(=O)Nc2ccc4c(c2)OCO4)O3)cc1`, the Potency was 23.8 µM (active). `CC(=O)Nc1ccc(C=Cc2ccc([N+](=O)[O-])cc2)cc1`: the max response, negative = inhibition is -17.4% (inactive). Still for that read-out and setting: the figure for `Cc1onc(-c2ccccc2)c1-c1nnc(COC(=O)c2ccc(N(C)C)cc2)o1` is 5.92% (inactive). Take `CCOc1c(Br)cc(/C=C2\C(=O)N(CCC#N)N=C2C)cc1OC`: the Potency is 1.06 µM (active). Regarding `Fc1ccc(Nc2nnns2)cc1`, the Potency was 13.4 µM (active).

As to `O=C(NCc1cccnc1)c1cc(C2CCCN(C(=O)CCCc3ccccc3)C2)on1` (configuration not stated), the max response, negative = inhibition was 7.06% (inactive). On the same count and under the same terms, the figure for `CCOC(=O)C1(C)CCCN(C(=O)c2ccc(N(C)C)cc2)C1` (configuration not stated) is -5.89% (inactive).

Regarding `Cc1ccc(C)c(S(=O)(=O)N2CCN(C(=O)Nc3ccccc3)CC2)c1`, the max response, negative = inhibition is -2.91% (inactive). With `C[C@H]1CN([C@@H](C)CO)C(=O)CCCn2cc(nn2)CO[C@@H]1CN(C)S(=O)(=O)c1ccc(-c2ccccc2)cc1`, the max response, negative = inhibition was -23.9% (inactive). In the case of `O=C(c1ccc(N2CCCC2=O)cc1)N1CCN(c2ccc(C(F)(F)F)cc2[N+](=O)[O-])CC1`, the max response, negative = inhibition is -12.4% (inactive). The same measure, in the same setting: next, `CCOC(=O)c1sc(=NC(=O)c2ccc(Br)cc2)n(C)c1C`: -3.76% (inactive); `CC(C)C1CCN(C(=O)C2CCC(=O)N(C3CCCCCC3)C2)CC1` (configuration not stated): 0.565% (inactive). On to `COC(=O)[C@@]12C[C@@H](CC(=O)N3CCC(c4ccccc4)CC3)C(=O)N(Cc3ccccc3)C1=CCC(C)(C)C2`, for which the max response, negative = inhibition was -1.16% (inactive).

Consider `CCN(CC)C(=O)C1=C(C)N(Cc2ccc(OC)cc2)C(=O)C(CC(=O)NCc2ccco2)C1` (configuration not stated), for which the max response, negative = inhibition is 5.53% (inactive). On the same count and under the same terms, next, `O=C(NCc1ccccn1)[C@@H]1CCCN1C(=O)[C@@H]1CCCN1C(=O)c1ccccc1`: -3.01% (inactive). Turning to `OC(c1cc(Cl)cc(Cl)c1)c1ncc(-c2ccccc2C(F)(F)F)[nH]1` (configuration not stated), the max response, negative = inhibition was 4.04% (inactive). Still for that read-out and setting: next, `CCOC(=O)C1=C(C)Nc2sc(C(=O)c3ccc(Br)cc3)c(N)c2C1c1ccc(C(=O)OC)cc1` (configuration not stated): 3.24% (inactive). With `CC(=O)Nc1ccc(S(=O)(=O)Nc2nccc(/C=C/c3ccccc3F)n2)cc1`, the max response, negative = inhibition was -13.8% (inactive). With `O=C(O)c1ccc(NC(=O)c2cn(-c3ccccc3)nc2-c2ccc(Cl)cc2)cc1`, the Potency is 26.7 µM (active). For the compound `Cc1cccc(C(=O)OCC(=O)Nc2sccc2C(N)=O)c1C`, the max response, negative = inhibition was 4.89% (inactive).

As to `CC(=O)c1sc(N/N=C/c2ccc(C(C)C)cc2)nc1C`, the max response, negative = inhibition is 11.6% (inactive). On the same count and under the same terms, the figure for `CC1(c2cccc(Br)c2)NC(=O)N(CC(=O)NCCC2=CCCCC2)C1=O` (configuration not stated) is -9.46% (inactive).
